Laboratory results as given in ChEMBL document CHEMBL4513216, “Probing the Open Global Health Chemical Diversity Library for Multistage-Active Starting Points for Next-Generation Antimalarials” (ACS Infect Dis, 2020).
In all, about 69,000 compounds went through this assay and about 8,600 (12%) showed an effect of 50% or more. The sample as a whole holds a higher share of strong results than the screen did.

System: Plasmodium berghei
Test: Screen against P. berghei liver stage (PbLuc), transformed with Luciferase, at 10uM
Type: functional, HepG2
Details: tested at 10 uM

Compound	INHIBITION
COc1ccc(CN2CCc3c(CNC(=O)CC#N)nn(C)c3C2)cc1	29.8%
COc1ccc(-c2nc3c([nH]2)CCNC3)c(OC)c1OC	28.7%
CCOc1cc2c(cc1CN1CCC3(CC1)CNC(=O)C3)CCC2	39.4%
CCC(=O)N1CCCC1c1nccnc1Nc1ncccn1 (stereo unspecified)	42.6%
Cc1cccc(CN2C[C@@H]3COC[C@]3(CNC(=O)N3CCCC3)C2)n1	21%
CCc1nc(NC2CCCN(C(=O)C3CC3)C2)c2cnn(C)c2n1 (stereo unspecified)	16%
CC(C)c1nc(C2CCCN(C(=O)c3ccc4c(c3)COC4)C2)no1 (stereo unspecified)	1.75%
O=C1CCC2(CCCN(Cc3ccccc3F)C2)N1CC1CC1 (stereo unspecified)	-19.6%
CCOc1ccccc1N1CCN(C(=O)NCc2cc[nH]n2)CC1	49.8%
O=c1ccc(-n2ccnc2)nn1CCNS(=O)(=O)c1ccc(Br)cc1	59.3%
COC1COC2(CCN(Cc3ccccc3Cl)CC2)C1 (stereo unspecified)	-40.3%
CN(C)C(=O)N1CCC2(CC1)CCN(c1ncccn1)C2	-26.1%
Cc1ncc(C(=O)N2CCCN(Cc3ccccc3F)CC2)c(O)n1	34.9%
COCCN1CC=C(c2cccc(OC)c2)CC1	-6.72%
CCC(C)(C)NC(=O)CSCc1ccc(S(=O)(=O)N(C)C)o1	3.73%
O=C(O)C1CCCN(C(=O)CCn2ccc3c(Cl)cccc32)C1 (stereo unspecified)	63.1%
O=C(CCc1ccccc1)N1C[C@@H]2CN(Cc3ccoc3)CCO[C@@H]2C1	29.9%
CC(=O)NCc1ccc(C(=O)N2CCCCC2Cn2cccn2)o1 (stereo unspecified)	61.7%
O=C(Nc1cnccn1)[C@@H]1C[C@H]2OCC[C@H]2N(Cc2ccsc2)C1	-38.9%
Fc1ccccc1CN1CCCC2(CCN(c3ncccn3)CC2)C1	30.3%
Cc1cnc(CN(C)C2CCN(CCCc3ccccc3)C2)o1 (stereo unspecified)	-9.37%
CC(CNC(=O)CCc1ccccn1)c1ccsc1 (stereo unspecified)	22.2%
COCCn1ccc2c(C(=O)NCC3CCCO3)cccc21 (stereo unspecified)	23.7%
O=C(c1ccc(O)cn1)N1CCOC(Cc2cccc(C(F)(F)F)c2)C1 (stereo unspecified)	-9.29%
CCOCC1CN(CCOc2ccc(Cl)cc2)Cc2c1cnn2C (stereo unspecified)	19.8%
Cc1cccc(NC2CCN(C(=O)Nc3cn[nH]c3)CC2)n1	28.8%
